Measurements published in PubChem BioAssay.
The source made the active and inactive calls.

Legend:
[1] = E. coli DRC41 culture turbidity changes, primary screen, E. coli filamentation inducer project, strain DRC41, OD650, 48 h (AID 1152);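 note: E. coli MC1000 strain DRC41 lacking acrAB efflux pump and sulA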; conditions: E. coli DRC41 (acrAB sulA), higher = more signal, called active from +8 up or from −8 down
[2] = small-molecule binders of probe aLefty1, primary screen, biochemical, small-molecule microarray, 635/667 nm fluorescence (AID 1153); conditions: higher = more signal;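 note: score merges spot fluorescence with signal-to-noise ratio from the scanned slide images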
[3] = PSAC antagonists in infected red cells, primary screen, cell-based, P. falciparum Indochina, OD700, 1 h (AID 1154); conditions: P. falciparum Indochina infected RBC osmotic lysis, higher = more signal, called active from +8 up or from −8 down
[4] = PSAC antagonists in infected red cells, primary screen, cell-based, P. falciparum Indochina, OD700, 2 h (AID 1155);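 note: lysis reports solute entry through the parasite surface anion channel PSAC; channel blockers reduce lysis of infected cells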; conditions: P. falciparum Indochina infected erythrocytes, osmotic lysis OD700; higher = more signal, called active from +8 up or from −8 down
[5] = osmotic lysis modulators in infected erythrocytes, primary screen, PSAC antagonist project, cell-based, P. falciparum Indochina, OD700, 3 h (AID 1156); conditions: higher = more signal, called active from +8 up or from −8 down
[6] = PSAC antagonists in infected red cells, primary screen, cell-based, P. falciparum Indochina, OD700, 18 h (AID 1157); conditions: P. falciparum Indochina infected erythrocytes, osmotic lysis OD700, 18 h; higher = more signal, called active from +8 up or from −8 down
[7] = modulators of S6 phosphorylation in cells, primary screen, cell-based, A549, cytoblot, luminescence, serum-stimulated (AID 1158); conditions: A549 phospho-S6 cytoblot, 5 h, higher = more signal;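 note: serum-stimulated A549 lung adenocarcinoma cells; signal is phosphorylated S6 detected by cytoblot immunostaining with HRP secondary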
[8] = target: NADPH oxidase 2 (Homo sapiens) (UniProt P04839); assay: NOX2-dependent H2O2 signal modulators, primary screen, NOX inhibitor project, cell-based, HEK293-NOX2, PMA-stimulated, Amplex Red fluorescence (AID 1159); conditions: 45 min, higher = more signal, called active from +8 up or from −8 down; note: test concentration not given here
NADPH oxidase 2 (Homo sapiens), sequence (P04839 whole entry, looked up): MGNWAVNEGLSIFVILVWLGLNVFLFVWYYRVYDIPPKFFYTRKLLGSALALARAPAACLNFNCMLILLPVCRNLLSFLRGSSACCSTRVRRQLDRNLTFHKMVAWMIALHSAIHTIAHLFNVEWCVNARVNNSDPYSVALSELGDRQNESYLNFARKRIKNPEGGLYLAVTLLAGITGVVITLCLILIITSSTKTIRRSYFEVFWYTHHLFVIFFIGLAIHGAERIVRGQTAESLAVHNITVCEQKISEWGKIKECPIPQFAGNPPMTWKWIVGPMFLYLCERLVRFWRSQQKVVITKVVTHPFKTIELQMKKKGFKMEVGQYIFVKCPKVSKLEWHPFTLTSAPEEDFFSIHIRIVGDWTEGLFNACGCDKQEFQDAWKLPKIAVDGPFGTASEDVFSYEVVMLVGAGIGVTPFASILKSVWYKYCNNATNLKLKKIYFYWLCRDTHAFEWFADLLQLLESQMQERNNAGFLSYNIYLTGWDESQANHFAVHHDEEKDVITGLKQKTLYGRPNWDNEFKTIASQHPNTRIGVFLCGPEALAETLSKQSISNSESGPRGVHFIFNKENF

[9] = target: NADPH oxidase 4 (Homo sapiens) (UniProt Q9NPH5); assay: NOX4-dependent H2O2 signal modulators, primary screen, NOX inhibitor project, cell-based, HEK293-NOX4, tetracycline-induced, Amplex Red fluorescence (AID 1160); conditions: 45 min, higher = more signal, called active from +8 up or from −8 down
NADPH oxidase 4 (Homo sapiens), sequence (Q9NPH5 whole entry, looked up): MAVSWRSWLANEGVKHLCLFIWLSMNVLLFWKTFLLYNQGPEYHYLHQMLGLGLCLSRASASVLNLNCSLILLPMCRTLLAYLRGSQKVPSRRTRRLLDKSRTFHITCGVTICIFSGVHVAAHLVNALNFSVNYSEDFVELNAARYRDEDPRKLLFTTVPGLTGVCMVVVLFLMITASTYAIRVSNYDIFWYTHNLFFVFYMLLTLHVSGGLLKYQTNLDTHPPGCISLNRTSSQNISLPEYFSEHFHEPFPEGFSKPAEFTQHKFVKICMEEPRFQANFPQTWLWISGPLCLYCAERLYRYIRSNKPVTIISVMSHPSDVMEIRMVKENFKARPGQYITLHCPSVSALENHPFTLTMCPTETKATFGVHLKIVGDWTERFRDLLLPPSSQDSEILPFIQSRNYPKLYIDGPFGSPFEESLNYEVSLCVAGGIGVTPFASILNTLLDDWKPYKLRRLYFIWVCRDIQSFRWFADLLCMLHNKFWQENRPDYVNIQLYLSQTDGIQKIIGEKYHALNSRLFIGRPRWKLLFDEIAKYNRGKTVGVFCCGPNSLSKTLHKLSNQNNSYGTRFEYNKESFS

[10] = target: NADPH oxidase 5 (Homo sapiens) (UniProt Q96PH1); assay: NOX5-dependent H2O2 signal modulators, primary screen, NOX inhibitor project, cell-based, HEK293-NOX5, Amplex Red fluorescence (AID 1161); conditions: HEK293-NOX5, ionomycin, 45 min, higher = more signal
NADPH oxidase 5 (Homo sapiens), sequence (Q96PH1 whole entry, looked up): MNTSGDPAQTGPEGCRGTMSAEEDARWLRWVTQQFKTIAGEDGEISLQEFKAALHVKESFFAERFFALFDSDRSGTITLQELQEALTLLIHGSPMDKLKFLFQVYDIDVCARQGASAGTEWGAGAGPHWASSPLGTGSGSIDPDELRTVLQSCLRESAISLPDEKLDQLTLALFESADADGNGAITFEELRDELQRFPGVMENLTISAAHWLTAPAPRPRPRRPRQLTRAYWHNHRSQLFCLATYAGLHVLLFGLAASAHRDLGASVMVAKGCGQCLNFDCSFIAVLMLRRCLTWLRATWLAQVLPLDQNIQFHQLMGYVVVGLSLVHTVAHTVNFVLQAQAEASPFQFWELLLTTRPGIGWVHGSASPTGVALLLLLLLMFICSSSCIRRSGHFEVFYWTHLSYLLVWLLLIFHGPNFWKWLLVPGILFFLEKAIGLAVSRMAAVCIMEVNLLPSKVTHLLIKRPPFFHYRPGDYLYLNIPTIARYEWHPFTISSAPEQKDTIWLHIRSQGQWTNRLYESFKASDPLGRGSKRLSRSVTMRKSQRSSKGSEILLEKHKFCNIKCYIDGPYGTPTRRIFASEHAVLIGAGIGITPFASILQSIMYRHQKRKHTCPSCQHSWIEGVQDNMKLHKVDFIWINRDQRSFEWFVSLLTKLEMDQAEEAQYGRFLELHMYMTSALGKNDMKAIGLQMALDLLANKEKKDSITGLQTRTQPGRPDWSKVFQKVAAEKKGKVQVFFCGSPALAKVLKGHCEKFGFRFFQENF

[11] = A549 cell viability effects, profiling panel, calcein-AM fluorescence, 48 h, basal (AID 1162); conditions: higher = more signal; note: test concentration not given here
[12] = adipocyte viability effects, profiling panel, cell-based, 3T3-L1 adipocytes, calcein-AM fluorescence, 48 h, basal (AID 1163); conditions: 3T3-L1 adipocytes viability, higher = more signal; note: test concentration not given here
[13] = HepG2 cell viability effects, profiling panel, calcein-AM fluorescence, 48 h, basal (AID 1164); conditions: higher = more signal; note: test concentration not given here
[14] = MM1S cell viability effects, profiling panel, calcein-AM fluorescence, 48 h, basal (AID 1165); conditions: higher = more signal;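 note: viability of MM1S multiple myeloma cells under basal unstimulated conditions; test concentration not given here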
[15] = basal RPMI8226 viability, no added stimulus, profiling panel, cell-based, calcein-AM fluorescence, 48 h, PK04 Diversity Set (AID 1166); conditions: RPMI8226 myeloma viability, higher = more signal;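 note: cells grown under basal conditions without added stimulus; test concentration not given here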
[16] = basal HepG2 mitochondrial membrane potential changes, profiling panel, cell-based, JC-1 fluorescence, 24 h, 100 nL compound (AID 1167); conditions: higher = more signal; note: test concentration not given here
[17] = basal 3T3-L1 adipocyte mitochondrial potential changes, profiling panel, cell-based, JC-1 fluorescence, 3T3-L1 adipocytes, 24 h, 100 nL compound (AID 1168); conditions: JC-1 mitochondrial fluorescence, higher = more signal, called active from +8 up or from −8 down; note: test concentration not given here
[18] = basal RPMI8226 mitochondrial membrane potential changes, profiling panel, cell-based, JC-1 fluorescence, 24 h, 100 nL compound (AID 1169); conditions: RPMI8226 myeloma, JC-1 mitochondrial potential fluorescence, higher = more signal; note: test concentration not given here
[19] = basal MM1S mitochondrial membrane potential changes, profiling panel, cell-based, JC-1 fluorescence, 24 h, 100 nL compound (AID 1170); conditions: higher = more signal; note: test concentration not given here
[20] = A549 lung cancer cell viability effects, profiling panel, resazurin fluorescence, 24 h, PK04 Diversity Set (AID 1171); conditions: higher = more signal, called active from +8 up or from −8 down; note: test concentration not given here

CCCCC(=C=CC[C@@H](O)c1ccc(OCCO)cc1)C[C@@H](O)c1ccccn1
z-score [1]: 0.26 (inactive)
composite z-score [2]: 0.122
z-score [3]: 15.7 (active)
z-score [4]: 2.47 (inactive)
z-score [5]: 0.871 (inactive)
z-score [6]: 0.849 (inactive)
z-score [7]: -0.787
z-score [8]: -0.697 (inactive)
z-score [9]: -0.351 (inactive)
z-score [10]: -1.77
z-score [11]: -0.0074
z-score [12]: 0.0358
z-score [13]: 0.333
z-score [14]: -2.63
z-score [15]: -0.616
z-score [16]: -1.05
z-score [17]: -1.58 (inactive)
z-score [18]: -0.674
z-score [19]: -0.94
z-score [20]: -0.477 (inactive)

CC(=O)NCCCC[C@@H]1NC(=O)[C@@H]2C[C@H](C(=O)NCCCCCC[N+](C)(C)C)[C@H](c3ccc(O)cc3)N2C1=O
z-score [1]: -0.303 (inactive)
composite z-score [2]: 0.102
z-score [3]: 1.5 (inactive)
z-score [4]: 0.0681 (inactive)
z-score [5]: -3.5 (inactive)
z-score [6]: 0.0574 (inactive)
z-score [7]: -0.879
z-score [8]: 0.881 (inactive)
z-score [9]: 0.983 (inactive)
z-score [10]: 0.139
z-score [11]: 0.131
z-score [12]: -0.348
z-score [13]: -0.611
z-score [14]: 0.258
z-score [15]: -0.539
z-score [16]: -1.33
z-score [17]: 0.164 (inactive)
z-score [18]: 0.169
z-score [19]: -0.5
z-score [20]: -0.557 (inactive)

Cc1c(-c2ccc(-c3ccc(Cl)c(Cl)c3)o2)nc(-c2ccccc2)c2c1CO[Si]2(C(C)C)C(C)C
z-score [1]: -1.3 (inactive)
composite z-score [2]: -0.101
z-score [3]: 0.311 (inactive)
z-score [4]: -0.267 (inactive)
z-score [5]: -0.803 (inactive)
z-score [6]: -0.944 (inactive)
z-score [7]: -0.298
z-score [8]: -0.545 (inactive)
z-score [9]: 0.0324 (inactive)
z-score [10]: -0.237
z-score [11]: -0.719
z-score [12]: -0.527
z-score [13]: 0.0118
z-score [14]: -3.01
z-score [15]: -3.96
z-score [16]: -1.38
z-score [17]: -0.313 (inactive)
z-score [18]: -0.933
z-score [19]: -1.66
z-score [20]: 0.525 (inactive)

COCCOC(=O)N1C(=O)[C@@]2(c3cc(C#CCNC(N)=O)ccc31)[C@H](C(=O)NC[C@H](O)c1ccccc1)[C@H]1C(=O)O[C@H](c3ccccc3)[C@H](c3ccccc3)N1[C@@H]2c1ccc(OCCO)cc1
z-score [1]: -0.242 (inactive)
composite z-score [2]: 0.278
z-score [3]: 2.83 (inactive)
z-score [4]: 0.757 (inactive)
z-score [5]: 0.742 (inactive)
z-score [6]: 0.581 (inactive)
z-score [7]: 0.457
z-score [8]: 2.5 (inactive)
z-score [9]: 1.01 (inactive)
z-score [10]: -0.677
z-score [11]: -0.877
z-score [12]: -0.116
z-score [13]: -1.07
z-score [14]: -0.286
z-score [15]: 0.995
z-score [16]: -1.61
z-score [17]: 0.213 (inactive)
z-score [18]: 0.418
z-score [19]: -0.193
z-score [20]: 0.637 (inactive)

COCCOC(=O)N1C(=O)[C@@]2(c3cc(C#Cc4ccc(OC)cc4)ccc31)[C@H](C(=O)N1CCCCCCC1)[C@H]1C(=O)O[C@H](c3ccccc3)[C@H](c3ccccc3)N1[C@@H]2c1ccccc1OCCO
z-score [1]: 0.0696 (inactive)
composite z-score [2]: 2.74
z-score [3]: 0.688 (inactive)
z-score [4]: 1.36 (inactive)
z-score [5]: 0.286 (inactive)
z-score [6]: 1.07 (inactive)
z-score [7]: -0.17
z-score [8]: 0.0983 (inactive)
z-score [9]: -0.0381 (inactive)
z-score [10]: 0.724
z-score [11]: -0.198
z-score [12]: 1.05
z-score [13]: 0.383
z-score [14]: -0.197
z-score [15]: -0.417
z-score [16]: 0.617
z-score [17]: 3.29 (inactive)
z-score [18]: -0.16
z-score [19]: -0.845
z-score [20]: 0.122 (inactive)
